Experimental data: PubChem BioAssay AID1159580 (chemical genetic matrix, 2015)
“And” between values parts separate entries of the source, which are not always exact repeats. Identical values can stand only once. Hit rate of the full screen: of about 5,500 compounds, about 2,000 (36%) were called active. About 18% were inconclusive and are not listed. Rule as the data show it: active = normalized growth mostly below about 0.91 (no sharp cut-off); inconclusive = no clear call, values can overlap the other calls; inactive = mostly above about 0.92. This is one part of the list.

Test: chemical genetic growth profiling, strain panel (AID 1159580);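 also: tested at 20 µM; growth read once vehicle control cultures reached saturation at 30 °C; 1 = growth at the plate median or of vehicle wells; lower values mean less growth of the strain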
Details: S. cerevisiae deletion strains, growth OD
[1] = locus YAL013W, strain DEP1, hits give low values
[2] = locus YAL040C, strain CLN3, hits give low values
[3] = locus YCL061C, strain MRC1 (second series), hits give low values
[4] = locus YDR363W, strain ESC2, hits give low values
[5] = locus YER002W, strain NOP16, hits give low values
[6] = locus YNL128W, strain TEP1, hits give low values
[7] = locus YNL153C, strain GIM3, hits give low values
[8] = locus YNL175C, strain NOP13, hits give low values
[9] = locus YNL197C, strain WHI3, hits give low values
[10] = locus YNL224C, strain SQS1, hits give low values
[11] = locus YOR083W, strain WHI5 (second series), hits give low values
[12] = locus YMR307W, strain GAS1, hits give low values
[13] = locus YDR150W, strain NUM1, hits give low values
[14] = locus YJR075W, strain HOC1, hits give low values

Measured: normalized growth

CCC(CO)NC(=O)C1C=C2c3cccc4[nH]cc(c34)CC2N(C)C1 (configuration not stated)
inactive: [1] 0.986 | [2] 0.999 | [3] 1 | [4] 0.991 | [5] 0.99 | locus YGR078C, strain PAC10, hits give low values 0.977 | [6] 0.997 | [7] 1.02 | [8] 0.996 | [9] 0.978 | [10] 0.995 | [11] 0.996

O=C1CCC(c2ccc(-n3ccnc3)cc2)=NN1
inactive: [1] 0.984 | [2] 0.943 | [3] 1 | [4] 1 | [5] 1.01 | locus YMR263W, strain SAP30, hits give low values 1 | [12] 1.05 | [8] 0.987 | [9] 0.979 | [10] 0.994 | [11] 0.994

N[C@@H](COP(=O)(O)O)C(=O)O
inactive: [2] 0.991 | [3] 0.989 | [13] 1.01 | [4] 1.01 | [5] 1 | [14] 0.984 | [8] 1.01 | [9] 0.984 | [10] 0.992 | locus YNL322C, strain KRE1, hits give low values 1.01 | [11] 1.01 | locus YPL055C, strain LGE1, hits give low values 1.01 | locus YPL241C, strain CIN2, hits give low values 0.997

COc1cc(=O)n(C)c2c(OCC(O)C(C)(C)O)cccc12 (configuration not stated)
inactive: [1] 1.03 | [2] 0.99 | [3] 1.01 | [4] 1.01 | [5] 0.999 | [14] 1.01 | [6] 0.99 | [8] 1 | [9] 1.02 | [10] 1.01 | [11] 1.02

Cc1[nH]ccc2c1[nH]c1cc(=O)ccc12
inactive: [1] 1.02 | locus YAL021C, strain ccr4, hits give low values 0.989 | locus YAL026C, strain drs2, hits give low values 1.01 | locus YAL030W, strain snc1, hits give low values 0.995 | locus YBL061C, strain skt5, hits give low values 0.993 | locus YBR009C, strain hhf1, hits give low values 1.01 | locus YBR021W, strain FUR4, hits give low values 1.03 | locus YBR023C, strain chs3, hits give low values 1 | locus YBR171W, strain sec66, hits give low values 0.999 | locus YBR229C, strain ROT2, hits give low values 1.01 | locus YBR231C, strain swc5, hits give low values 0.975 | locus YBR279W, strain paf1, hits give low values 1.01 | locus YCL011C, strain gbp2, hits give low values 1 | locus YCL016C, strain dcc1, hits give low values 1 | locus YCL029C, strain bik1, hits give low values 0.986 | locus YCL061C, strain MRC1, hits give low values 1 | locus YCL069W, strain vba3, hits give low values 0.995 | locus YCR088W, strain abp1, hits give low values 0.998 | locus YDL005C, strain med2, hits give low values 0.996 | locus YDL035C, strain GPR1, hits give low values 1.03 | locus YDL040C, strain nat1, hits give low values 0.993 | locus YDL074C, strain BRE1, hits give low values 1.04 | locus YDL101C, strain DUN1, hits give low values 1.01 | locus YDL185W, strain tfp1, hits give low values 0.996 | locus YDL192W, strain arf1, hits give low values 0.991 | locus YDR001C, strain nth1, hits give low values 1.01 | locus YDR069C, strain doa4, hits give low values 1.01 | locus YDR101C, strain arx1, hits give low values 0.985 | locus YDR137W, strain rgp1, hits give low values 1 | [13] 1 | locus YDR159W, strain sac3, hits give low values 0.978 | locus YDR162C, strain NBP2, hits give low values 1.03 | locus YDR195W, strain ref2 0.996 | locus YDR297W, strain sur2, hits give low values 1 | locus YDR318W, strain mcm21, hits give low values 0.993 | locus YDR334W, strain swr1, hits give low values 1 | locus YDR335W, strain msn5, hits give low values 0.995 | locus YDR388W, hits give low values 0.988 | locus YDR392W, strain spt3, hits give low values 0.96 | locus YDR502C, strain sam2, hits give low values 0.992 | locus YEL003W, strain gim4, hits give low values 0.997 | locus YEL037C, strain rad23, hits give low values 0.993 | locus YEL061C, strain CIN8 (second series), hits give low values 0.989 | locus YEL061C, strain CIN8, hits give low values 1.01 | locus YER015W, strain faa2, hits give low values 1 | locus YER016W, strain bim1, hits give low values 0.997 | locus YER110C, hits give low values 0.98 | locus YER111C, strain swi4, hits give low values 0.989 | locus YER155C, strain BEM2 (second series), hits give low values 0.973 | locus YER155C, strain BEM2, hits give low values 1.02 | locus YER167W, strain BCK2, hits give low values 1.03 | locus YFR010W, strain ubp6, hits give low values 0.995 | locus YGL078C, strain dbp3, hits give low values 0.992 | locus YGL086W, strain mad1, hits give low values 1.01 | locus YGL167C, strain pmr1, hits give low values 0.993 | locus YGL173C, strain kem1, hits give low values 1 | locus YGL227W, strain vid30, hits give low values 0.995 | locus YGL240W, strain doc1, hits give low values 0.995 | locus YGL248W, strain PDE1, hits give low values 1.02 | locus YGL253W, strain hxk2, hits give low values 1 | locus YGR135W, strain pre9, hits give low values 0.999 | locus YGR252W, strain gcn5, hits give low values 1.01 | locus YHR013C, strain ard1, hits give low values 1 | locus YHR027C, strain rpn1, hits give low values 1 | locus YHR030C, strain SLT2, hits give low values 1.01 and 0.992 | locus YHR079C, strain IRE1 (second series), hits give low values 0.991 | locus YHR079C, strain IRE1, hits give low values 0.989 | locus YHR094C, strain hxt1, hits give low values 0.986 | locus YHR129C, strain ARP1, hits give low values 1.03 | locus YHR142W, strain chs7, hits give low values 1 | locus YHR200W, strain rpn10, hits give low values 0.993 | locus YIL066C, strain RNR3, hits give low values 1.04 | locus YIL073C, strain SPO22, hits give low values 1.02 | locus YIL125W, strain kgd1, hits give low values 0.993 | locus YIR030C, strain dcg1, hits give low values 0.991 | locus YJL092W, strain hpr5, hits give low values 0.999 | locus YJL095W, strain BCK1 (second series), hits give low values 0.995 | locus YJL095W, strain BCK1, hits give low values 1.01 and 1.02 | locus YJL115W, strain asf1, hits give low values 0.994 | locus YJL129C, strain trk1, hits give low values 1 | locus YJL134W, strain LCB3, hits give low values 1 | locus YJL154C, strain vps35, hits give low values 0.997 | locus YJL164C, strain tpk1, hits give low values 0.996 | locus YJL166W, strain qcr8, hits give low values 0.995 | locus YJL168C, strain set2, hits give low values 0.986 | locus YJL187C, strain SWE1 (second series), hits give low values 1.02 | locus YJL187C, strain SWE1, hits give low values 0.996 | locus YJR043C, strain POL32, hits give low values 1.04 | locus YJR066W, strain TOR1, hits give low values 0.947 | [14] 1.02 | locus YKL009W, strain mrt4, hits give low values 0.995 | locus YKL068W, hits give low values 0.997 | locus YKL085W, strain MDH1 (second series), hits give low values 1.01 | locus YKL085W, strain MDH1, hits give low values 1.01 | locus YKL160W, strain elf1, hits give low values 1 | locus YKL190W, strain CNB1, hits give low values 0.987 | locus YKR001C, strain vps1, hits give low values 0.987 | locus YKR026C, strain gcn3, hits give low values 1 | locus YKR091W, strain srl3, hits give low values 0.992 | locus YLL001W, strain dnm1, hits give low values 0.994 | locus YLL026W, hits give low values 1 | locus YLL041C, strain sdh2, hits give low values 0.999 | locus YLR027C, strain aat2, hits give low values 0.998 | locus YLR039C, strain RIC1, hits give low values 1.06 | locus YLR058C, strain SHM2, hits give low values 1.01 | locus YLR102C, strain apc9, hits give low values 0.993 | locus YLR113W, strain HOG1, hits give low values 1.02 | locus YLR221C, strain rsa3, hits give low values 1.01 | locus YLR258W, strain gsy2, hits give low values 0.995 | locus YLR262C, strain YPT6 (second series), hits give low values 0.998 | locus YLR262C, strain YPT6, hits give low values 1.09 | locus YLR268W, strain sec22, hits give low values 0.984 | locus YLR320W, strain mms22, hits give low values 0.999 | locus YLR330W, strain CHS5, hits give low values 1 | locus YLR342W, strain FKS1 (second series), hits give low values 1.03 | locus YLR342W, strain FKS1, hits give low values 0.994 | locus YLR357W, strain rsc2, hits give low values 0.99 | locus YLR370C, strain arc18, hits give low values 1 | locus YLR371W, strain rom2, hits give low values 0.983 | locus YLR384C, strain iki3, hits give low values 0.999 | locus YLR418C, strain cdc73, hits give low values 0.997 | locus YML016C, strain PPZ1, hits give low values 1.01 | locus YML032C, strain rad52, hits give low values 0.999 | locus YML120C, strain ndi1, hits give low values 0.992 | locus YML124C, strain tub3, hits give low values 1 | locus YMR058W, strain fet3, hits give low values 1 | locus YMR078C, strain ctf18, hits give low values 0.985 | locus YMR125W, strain sto1, hits give low values 0.986 | locus YMR129W, hits give low values 0.995 | locus YMR205C, strain PFK2, hits give low values 0.983 | locus YMR223W, strain ubp8, hits give low values 1.01 | locus YMR231W, strain pep5, hits give low values 0.999 | [12] 1.09 | locus YNL067W, strain RPL9B, hits give low values 1 | locus YNL071W, strain lat1, hits give low values 1 | [6] 1.02 | [7] 1 | locus YNL183C, strain NPR1, hits give low values 0.97 | locus YNL209W, strain ssb2, hits give low values 1 | locus YNL233W, strain BNI4, hits give low values 1.01 | locus YNL248C, strain rpa49, hits give low values 0.995 | locus YNL250W, strain rad50, hits give low values 1.01 | locus YNL271C, strain bni1, hits give low values 0.988 | locus YNL298W, strain CLA4, hits give low values 1.02 | locus YNL307C, strain MCK1, hits give low values 0.988 | locus YNL322C, strain KRE1 (second series), hits give low values 0.997 | locus YNR049C, strain mso1, hits give low values 1 | locus YNR052C, strain pop2, hits give low values 1 | locus YOL012C, strain htz1 0.948 | locus YOL147C, strain pex11, hits give low values 0.986 | locus YOR001W, strain rrp6, hits give low values 0.999 | locus YOR061W, strain CKA2, hits give low values 1.01 | locus YOR069W, strain VPS5, hits give low values 1.01 | locus YOR070C, strain gyp1, hits give low values 0.998 | locus YOR080W, strain dia2, hits give low values 0.996 | locus YOR083W, strain WHI5, hits give low values 0.993 | locus YOR106W, strain vam3, hits give low values 1 | locus YOR136W, strain idh2, hits give low values 0.991 | locus YOR144C, strain elg1, hits give low values 0.983 | locus YOR184W, strain ser1, hits give low values 1 | locus YOR231W, strain MKK1, hits give low values 1.01 | locus YOR265W, strain rbl2, hits give low values 0.996 | locus YOR270C, strain vph1, hits give low values 1.01 | locus YOR290C, strain snf2, hits give low values 0.989 | locus YOR316C, strain cot1, hits give low values 0.991 | locus YPL051W, strain arl3, hits give low values 1 | locus YPL078C, strain atp4, hits give low values 1.01 | locus YPL106C, strain sse1, hits give low values 0.987 | locus YPL240C, strain hsp82, hits give low values 0.99 | locus YPL256C, strain CLN2, hits give low values 1.03 | locus YPR119W, strain clb2, hits give low values 0.987 | locus YPR141C, strain kar3, hits give low values 0.994 | locus YPR163C, strain tif3, hits give low values 0.986 | locus YPR167C, strain met16, hits give low values 0.996 | strain wtn01, hits give low values 0.984
